{"source": "PubChem BioAssay (NCATS)", "note": "Results filed as inconclusive are left out. A call without a number means that no potency is given here. The source made the active and inactive calls. The call rests on the fitted dose curve; in most records, active means well fitted inhibition curve with a large enough effect; inconclusive means small, poorly fitted or top-dose-only effect; inactive means no such curve, though single readings can be large or run the other way.", "data": [{"assay": "Primary qHTS for small molecule stabilizers of the endoplasmic reticulum resident proteome: Secreted ER Calcium Modulated Protein (SERCaMP) assay (AID 1508630)", "conditions": "SH-SY5Y GLuc-SERCaMP (Gaussia luciferase released on ER calcium loss) secretion, thapsigargin, luminescence; series mostly up to 38.4 µM", "outline": "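The SH-SY5Y reporter protocol was run at 3 concentrations up to 38.3 uM (primary) or 11 concentrations (follow-up): 16 h compound, 100 nM thapsigargin for 4 h, then extracellular luciferase luminescence.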", "values": [{"smiles": "C[C@]12CC[C@@H]3c4ccc(O)cc4CC[C@H]3[C@H]1[C@@H](O)[C@@H](O)[C@H]2O", "Potency": "inactive"}, {"smiles": "O=C1C(c2c(O)[nH]c3ccccc23)=Nc2ccccc21", "Potency": "inactive"}, {"smiles": "O=c1cc(-c2ccc(O)c(O)c2)oc2cc(O)cc(O)c12", "Potency": "inactive"}, {"smiles": "CCCC1OC2C[C@@H]3[C@H]4CCC5=CC(=O)C=C[C@]5(C)[C@H]4C(O)C[C@]3(C)[C@]2(C(=O)CO)O1", "note": "(stereo partly specified)", "Potency": "inactive"}, {"smiles": "COc1cc(F)c(C(C)C)cc1-c1ccc(C(F)(F)F)cc1CN1C(=O)O[C@H](c2cc(C(F)(F)F)cc(C(F)(F)F)c2)[C@@H]1C", "Potency": "inactive"}, {"smiles": "CN(C)S(=O)(=O)c1ccc2c(c1)C(=Cc1cc3c([nH]1)CCCC3)C(=O)N2", "Potency": "inactive"}, {"smiles": "COc1cc2nccc(Oc3ccc(NC(=O)Nc4ccc(F)cc4F)c(F)c3)c2cc1OC", "Potency": "inactive"}, {"smiles": "Nc1nc(Cl)nc2c1ncn2[C@@H]1O[C@H](CO)[C@@H](O)[C@H]1F", "Potency": "inactive"}, {"smiles": "Cc1ccc(S(=O)(=O)Nc2nc3ccccc3nc2Nc2ccc3nsnc3c2)cc1", "Potency": "inactive"}, {"smiles": "CCCCCCCCCCCCCCCC(=O)O[C@H]1[C@@H](O)[C@@H](O)[C@@H]([C@H](NC(=O)[C@@H]2C[C@@H](CCC)CN2C)[C@H](C)Cl)O[C@@H]1SC", "Potency": "inactive"}, {"smiles": "Cc1ccc2c(c1)C(=O)[C@]1(O)CCN(c3ccccc3)C1=N2", "Potency": "inactive"}, {"smiles": "COc1cc2c(cc1Cc1cccc(Cl)c1F)c(=O)c(C(=O)O)cn2[C@H](CO)C(C)C", "Potency": "inactive"}, {"smiles": "CCCCc1ccc(NS(=O)(=O)c2ccc(C)c(C(=O)N3CCN(c4cccc(C)c4C)CC3)c2)cc1", "Potency": "inactive"}, {"smiles": "COc1cccc(OC)c1-c1cc(C(=O)NC2(C(=O)O)C3CC4CC(C3)CC2C4)nn1-c1ccnc2cc(Cl)ccc12", "note": "(stereo unspecified)", "Potency": "inactive"}, {"smiles": "Nc1ccn([C@@H]2O[C@H](CO)[C@@H](O)[C@H]2O)c(=O)n1", "Potency": "inactive"}, {"smiles": "O=C(NC[C@H](O)CO)c1ccncc1Nc1ccc(I)cc1F", "Potency": "inactive"}]}]}
